# “And” between values parts separate entries of the source, which are not always exact repeats. Identical values can stand only once. The campaign covered roughly 16,000 compounds. About 5,700 (36%) were called active. Not shown: some 24% with an inconclusive outcome. The list shows a part of the results. Unmarked numbers belong to inactive results. Calls come from the whole dose curve; as a rule, active = well fitted curve in the direction sought with a large enough effect; inconclusive = small, poorly fitted or top-dose-only effect, or effect the other way; inactive = no such curve, though single readings can be large or run the other way.
# Target: Cytochrome P450 1A2 (Homo sapiens) (UniProt P05177)
# Sequence (P05177 whole entry, looked up): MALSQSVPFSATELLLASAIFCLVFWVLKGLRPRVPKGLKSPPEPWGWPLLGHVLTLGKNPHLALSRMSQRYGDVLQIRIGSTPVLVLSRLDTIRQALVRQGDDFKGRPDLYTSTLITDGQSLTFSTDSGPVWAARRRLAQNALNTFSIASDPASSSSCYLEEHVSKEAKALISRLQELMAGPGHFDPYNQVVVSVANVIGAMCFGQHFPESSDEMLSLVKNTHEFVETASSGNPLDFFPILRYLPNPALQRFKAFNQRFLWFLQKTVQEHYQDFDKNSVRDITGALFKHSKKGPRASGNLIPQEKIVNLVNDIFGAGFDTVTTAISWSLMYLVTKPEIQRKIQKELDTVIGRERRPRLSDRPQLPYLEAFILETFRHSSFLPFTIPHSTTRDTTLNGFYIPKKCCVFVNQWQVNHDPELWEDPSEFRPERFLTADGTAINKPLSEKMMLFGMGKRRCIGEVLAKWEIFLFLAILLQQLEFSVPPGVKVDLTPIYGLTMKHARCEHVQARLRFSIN
# Assay: Cytochrome panel assay with activity outcomes
# Settings: recombinant CYP, pro-luciferin dealkylation, luminescence, p450-cyp1a2; series mostly up to 57.1 µM
# % is set by controls: 0 for no effect and ±100 for the full control effect.
Compound,AC50,"activity, negative = inhibition"
CCn1cnc2c(Nc3cccc(Cl)c3)nc(N[C@@H]3CCCC[C@H]3N)nc21,15.8 µM (active),
O=C(NCP(=O)(O)O)c1cccnc1,,-11.9% [at 11.4 µM]
CCN(CC)CC#CCOC(=O)[C@@](O)(c1ccccc1)C1CCCCC1,1.26 µM (active),
CCn1c(O)c(C(c2ccccn2)c2c(O)n(CC)c(=S)[nH]c2=O)c(=O)[nH]c1=S,inactive,
O=C(O)[C@H]1CCN1,inactive,
NC(=O)c1cc(N2CC2)c([N+](=O)[O-])cc1[N+](=O)[O-],inactive,
COc1ccc2c(c1)CCC1[C@@H]2CCC2(C)[C@@H](NCCCCCCN3C(=O)C=CC3=O)CC[C@@H]12 (stereo partly drawn),inactive,
CCOC(=O)[C@@H]1[C@@H]2c3ccccc3-c3ccccc3[C@H]2C[C@H]1O,0.631 µM (active),
COc1cc(N)c(Cl)cc1C(=O)N[C@@H]1CN2CCC1CC2,inactive,
O=S(=O)(O)/C(=C\c1ccccc1)c1ccccc1 (tested in a mixture with another compound),,-29% [at 2.29 µM]
O=C1C2CCN(CC2)C1(CO)CO,,-15.4% [at 11.4 µM]
O=[N+]([O-])O[C@H]1CO[C@H]2[C@H]1OC[C@@H]2O[N+](=O)[O-],inactive,
CC(C)(C)NC[C@H](O)c1cc(Cl)c(N)c(Cl)c1,,-1.17% [at 25.6 µM]
C=CCN1CCc2cccc3c2[C@@H]1Cc1ccc(O)c(O)c1-3,3.16 µM (active),
COCC(=O)N1CCC2(CCCN(Cc3ccncc3)C2)CC1,inactive,
Cc1ncsc1CCCl,31.6 µM (active),
CN1C(=O)C(C2c3ccccc3C(=O)N2Cc2ccc([N+](=O)[O-])cc2)C(=O)N(C)C1=O (stereo not drawn),inactive,
COc1cc2c(cc1OC)[C@H](C)NCC2,,-1.22% [at 25.6 µM]
N#CCCN,inactive,
Cn1c(=O)c2[nH]cnc2n(C)c1=O,,-27% [at 25.6 µM]
CNC[C@H](O)c1ccc(O)cc1,,-7.35% [at 25.6 µM]
CNC(=S)NC1CC2CCCC(C1)N2CC(C)C (stereo not drawn),inactive,
CCOP(=O)(OCC)C(NC(=O)C(Cl)Cl)C(Cl)(Cl)Cl (stereo not drawn),inactive,
CN1[C@@H]2CC[C@H]1CC(O)C2 (stereo partly drawn),inactive,
CC[N+](C)(C)c1cccc(O)c1,inactive,
C[C@]12CC[C@H]3c4ccc(O)cc4CC[C@@H]3[C@H]1CC[C@@H]2OC(=O)CCc1ccccc1,,-13.8% [at 2.29 µM]
CN1CCCC2(CCN(C(=O)c3csnn3)CC2)C1,inactive,

Compound,AC50,"activity, negative = inhibition"
CC[C@@]1(O)C(=O)OCc2c1cc1n(c2=O)Cc2cc3ccccc3nc2-1,2.51 µM (active),
COc1ccc(OC)c([C@H](O)[C@H](C)N)c1,inactive,
CC(C)[C@@]1(NC(=O)[C@@H]2C[C@H]3c4cccc5[nH]cc(c45)C[C@@H]3N(C)C2)O[C@]2(O)[C@H]3CCCN3C(=O)CN2C1=O,inactive,
N#C/C(=C\c1ccc(O)c(O)c1)C(=O)NCCCNC(=O)/C(C#N)=C/c1ccc(O)c(O)c1,inactive,
O=[As](O)(O)c1ccc2nc3cc([As](=O)(O)O)ccc3nc2c1,,-15.1% [at 11.4 µM]
C[C@@H]1[C@@H](C)N1C[C@H](O)Cn1ccnc1[N+](=O)[O-] (stereo partly drawn),,-13.2% [at 11.4 µM]
Cc1c2ccncc2c(C)c2c1[nH]c1ccccc12,0.02 µM (active),
C[C@@]12CCC(=O)C=C1C=C[C@H]1[C@H]3CC[C@](O)(CCC(=O)O)[C@]3(C)CC[C@@H]12,inactive,
Fc1ccc(CCNCc2ccc(Cl)c(Cl)c2)cc1,2.24 µM (active),
CS(=O)(=O)N1CCC2(CC1)CN(Cc1ccncc1)C2,inactive,
O=C(Oc1ccccc1)N1CCC2(CCCN(Cc3ccccc3)C2)CC1,inactive,
Cc1cc[c]([Sb]2[O][C@H]([C@H](O)[C@H](O)C(=O)O)[C@@H](CO)[O]2)cc1,,-11.9% [at 11.4 µM]
O=C1C=C2C=C[C@H]3C[C@@]2(O1)[C@H]1CCCCN31,,-3.52% [at 25.6 µM]
COCCCN1Cc2ccccc2C1=N,inactive,
CCCn1c(C)c(C(=O)c2ccc3ccccc3c2)c2ccccc21,6.31 µM (active),
CC(=O)[C@@H]1CC[C@@H]2[C@@H]3CC=C4C[C@H](OS(=O)(=O)O)CC[C@@]4(C)[C@H]3CC[C@]21C,inactive,
O=P(O)(O)c1ccccc1 (tested in a mixture with another compound),,7.14% [at 11.4 µM]
COc1ccc2c(c1OC)CN1CCc3cc4c(cc3[C@H]1C2)OCO4,1.58 µM (active),
C[C@@H]1O[C@H](OC2[C@@H](O)[C@H](O)C(O)[C@H](O)[C@H]2O)[C@@H](N)C[C@@H]1N=C(N)C(=O)O (stereo partly drawn),,1.22% [at 2.29 µM]
O=C(O)[C@H]1[C@H](C(=O)O)[C@H]2CC[C@@H]1O2,inactive,
CCCN1CCc2cc(O)cc3c2[C@H]1Cc1ccc(O)c(O)c1-3,12.6 µM (active),
C[C@@H](Cc1ccc(OCC(=O)O)cc1)NC[C@H](O)c1cccc(Cl)c1,inactive,
CCCCn1c(N)c(C(=O)NCc2cccs2)c2nc3ccccc3nc21,2.82 µM (active),
c1ccc2c(c1)[I+]c1ccccc1-2,126 nM (active) and 20 nM (active),
C[C@@H](N)Cn1ccc2cc(F)c(Cl)cc21,0.0501 µM (active),
CC(C)c1ccc(C(c2c(O)c3ccccc3oc2=O)c2c(O)c3ccccc3oc2=O)cc1,,-18.8% [at 2.29 µM]

# Reference: PubChem BioAssay AID1851 (National Center for Advancing Translational Sciences (NCATS), 2009)
